Screens: PubChem, National Center for Advancing Translational Sciences (NCATS)
AMA1 RON2 block – inhibitors of Plasmodium falciparum AMA1-RON2 interaction. Potency, µM (series often up to 58.2 µM), inactives show at the highest dose activity change, negative = inhibition, usual class: inhibitors. 360,000 tested, 0.2% active. AlphaScreen AMA1-biotinylated RON2 peptide binding. AID 720542;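 note: potency is the fitted concentration of half-maximal effect; 0% = vehicle wells and -100% = peptide control; nearly all actives have a fitted effect of over 45% in size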
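AMA1 (3D7) with his tag at 25 nM final met compounds first, then biotinylated RON2 peptide at 25 nM; detection used donor plus acceptor beads, 10 µg/mL apiece, read by AlphaScreen after 30 min at room temperature.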
Pf growth 48h – P. falciparum growth inhibition at 48 hours (one generation). AID 504832. P. falciparum luciferase growth in erythrocytes, 48 h. 310,000 tested, 5.9% active. Potency, µM (doses to about 28.7 µM), inactives show top-dose activity change, negative = inhibition, most hits filed as inhibitors; note: potency is the fitted concentration of half-maximal effect; % is set by controls: 0 for no effect and ±100 for the full control effect
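Erythrocytes infected with P. falciparum carrying an integrated firefly luciferase reporter (2% hematocrit, 0.1% parasitemia final) were exposed to compounds in RPMI 1640 with 0.5% Albumax at 37 C, 5% CO2. Growth inhibition was scored as reduced luminescence.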
Pf growth 96h – P. falciparum growth inhibition at 96 hours | P. falciparum luciferase reporter growth, 96 h | Potency, µM (doses to about 28.7 µM), for the others: at the top dose activity change, negative = inhibition, most hits filed as inhibitors | 320,000 tested, 6.9% active | AID 504834; note: potency is the fitted concentration of half-maximal effect; % is set by controls: 0 for no effect and ±100 for the full control effect
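Readout is luminescence from an integrated firefly luciferase in P. falciparum. Red cells, 2% hematocrit and 0.05% parasitemia final, were cultured with compound through two parasite generations (96 hours) at 37 C, 5% CO2.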
HCV inh – HCV inhibition; Huh7.5.1 HCVcc-Cre infection, luciferase reporter, 44 h; Potency, µM (series often up to 41.8 µM), for inactives: at the top dose activity change, negative = inhibition, most hits filed as inhibitors; 340,000 tested, 3.4% active; AID 651820; note: potency is the fitted concentration of half-maximal effect; % is set by controls: 0 for no effect and ±100 for the full control effect
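After 44 h co-culture of compound, cells and HCVcc-Cre (~0.5 moi), substrate is added for 15 min at room temperature and luciferase measured over 15 sec. Cells were seeded at 1,000/well and pre-cultured 4 h.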
CHX counter – counter-screen for Shiga toxin inhibitors: cycloheximide protein synthesis inhibition; AID 2314; 300,000 tested, 12% active; max response, %; cell reporter, cycloheximide protein synthesis inhibition counterscreen; in the data active = max response mostly above about 13%, no sharp cut-off; inactive = mostly below about 14%; note: read at 38.3 µM for the half of the compounds with a filed dose; 0% is about no effect
Shiga toxin inh – blocks Shiga toxin action in Vero cells | inhibition, % at 38.7 µM | 290,000 tested, 9.2% active | Vero cells, Shiga toxin protein synthesis inhibition reporter | AID 2315; in the data active = inhibition mostly above about 28%, no sharp cut-off; inactive = mostly below about 43%; note: 0% is about no effect
* hit, by the source's call; ? = inconclusive; nt = no result shown; [ ] = dose if it differs, or a comment. Only some compounds are listed: those with a hit (about 21% of all), similar ones and a draw of the others. Unless noted, calls come from the whole dose curve; as a rule, active = well fitted curve in the direction sought with a large enough effect; inconclusive = small, poorly fitted or top-dose-only effect, or another doubt; inactive = no such curve, though single readings can be large; an effect the other way counts as inactive or inconclusive.

SMILES	AMA1 RON2 block	Pf growth 48h	Pf growth 96h	HCV inh	CHX counter	Shiga toxin inh
Cc1cc2nc(SCCN3CCCC3)[nH]c2cc1C	6.2%	nt	-3.1%	-23.3%	12.5*	13.7
COc1cccc(NC(=O)c2ccc3nc(C)sc3c2)c1	1.7%	14.0%	?	-9.5%	37.8*	60.2*
Cc1cc(C)cc(NC(=S)NC(=O)C2CC2)c1	10.9%	?	35.2%	?	10.4	-22.4
CCOc1ccc(-c2nc(C#N)c(NCc3ccco3)o2)cc1	-15.4%	?	0.4%	?	23.4*	46.2*
COc1ccc2nc3oc(C(=O)NC4CCN(Cc5ccccc5)CC4)cc3cc2c1	-10.9%	?	45.7%	?	17.3	31.2*
O=C(NC(Cc1ccccc1)C(=O)O)/C(=C/c1ccccc1)NC(=O)c1cccc(Br)c1 (stereo unspecified)	6.7%	11.6%	38.8%	14.7%	-3.4	-12.3
CC(=O)Nc1ccc(S(=O)(=O)Oc2cccc(/C=N/N=C3/NC(=O)C(CC(=O)O)S3)c2)cc1 (stereo unspecified)	0.0%	0.0%	135.2%	10.6%	-7.1	-15.9
Cc1ccc(C(=O)O)cc1NC(=S)NC(=O)c1ccc(-c2ccccc2)cc1	55.7%	29.1%	-22.0%	7.3%	31.2*	56.5*
Cc1cn([C@H]2C[C@H](O)[C@@H](CNC=O)O2)c(=O)[nH]c1=O	-4.0%	nt	nt	nt	nt	nt
O=C(Nc1cccc2ccccc12)N1CCN(Cc2ccccc2)CC1	2.4%	-15.3%	10.4µM*	-5.9%	0.8	6.8
C/C(CC(=O)Nc1ccc2c(c1)OCCO2)=N\NC(=O)c1ccccc1F	44.8%	20.7%	28.6%	12.5%	29.5*	78.9*
CC(C)Cc1ccccc1S(N)(=O)=O	-4.8%	9.5%	77.6%	7.8%	0.4	3.5
O=C(COc1ccccc1)N1N=C(c2cccnc2)CC1(O)C(F)(F)F (stereo unspecified)	5.0%	?	0.928µM*	19.2%	-2.1	-18.6
CCC(=O)Oc1ccc(C(=O)Nc2ccc([N+](=O)[O-])cc2)cc1	9.1%	37.8%	?	-7.2%	39.7*	102.4*
O=S(=O)(Nc1ccc(-c2ccc3nncn3n2)cc1)c1cccc(F)c1	-10.3%	-12.9%	-3.3%	-15.8%[8.37 µM]	nt	nt
O=C(Cc1cccc(NC(=O)C2CCN(C(=O)C3CCC3)CC2)c1)Nc1cccc(C(=O)N2CCCC2)c1	8.8%	?	?	-21.9%	nt	nt
CCCCC(CC)COS(=O)(=O)O (stereo unspecified)	nt	12.8%	5.2%	nt	nt	nt
COc1ccc(CN2CCN(CC(O)Cn3c4ccccc4c4ccccc43)CC2)cc1 (stereo unspecified)	-22.9%	3.29µM*	?	11.2µM*	-1.8	-1.8
CC(C)(C)C(=O)Nc1nnc(CSCc2ccccc2F)s1	0.0%	nt	1.1%	-21.6%	90.2*	105.4*
CCOC(=O)/C=C/C(=O)OCC(=O)NCc1ccccc1	4.1%	-26.5%	?	22.9%	15.7*	9.4
C=CCOc1c(Br)cc(CNc2nccs2)cc1OC	-15.8%	?	0.37µM*	?	4.5	17.1
O=C(CN1C(=O)NC2(CCc3ccccc32)C1=O)c1ccc(F)cc1 (stereo unspecified)	-15.7%	10.4%	-15.9%	7.9%	nt	nt
CC(C)(C)NCc1cc(Cl)ccc1OCc1ccccc1F	2.9%	-16.6%[5.75 µM]	8.28µM*	-23.9%	-5.6	9.7
Cc1ccc(/C=N/Nc2ncc(Cl)cc2Cl)s1	60.0%	nt	?	?	34.1*	44.0
CC(=O)NC12CC3CC(C1)CC(C(=O)N1CCN(S(=O)(=O)c4ccccc4C#N)CC1)(C3)C2	61.0%	nt	nt	-2.2%	nt	nt
